Results reported in PubChem BioAssay (NCI).
Compounds without any hit were thinned out: in the full panel of roughly 83,000, 20% have a hit.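 Each cell line was grown in a 96-well plate and treated with one concentration of compound for 48 hours. Values below 10 were considered active.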 The source made the active and inactive calls.

Tested on: SR leukemia
Assay: NCI-60 one-dose screen, 48 h (100 = growth as untreated, 0 = no growth, -100 = all killed)
Settings: 10 µM

| SMILES | growth |
| --- | --- |
| O=C(Nc1ccc(OS(=O)(=O)c2ccccc2)cc1)C1CCCCC1 | 47.2% (inactive) |
| S=c1cnc2ccccc2[nH]1 | 103% (inactive) |
| COc1cc(-c2nn(-c3cccc(NC(=O)NCCNC(=O)c4cccc(C(F)(F)F)c4)c3)cc2-c2ccncc2)ccc1Cl | 10.4% (inactive) |
| C[C@@H](O)[C@H]1C(=O)N2C(C(=O)O)=C(SCCN=CN)C[C@H]12 | -5.48% (active) |
| CC[C@@H](C(=O)[C@@H](C)[C@@H](O)[C@H](C)[C@@H]1O[C@@H]([C@@H](CC)C(=O)O)CC[C@@H]1C)C1O[C@]2(C=CC(=O)[C@]3(CC[C@@](C)([C@H]4CC[C@](O)(CC)[C@H](C)O4)O3)O2)[C@H](C)C[C@@H]1C (stereo partly drawn) | 31.3% (inactive) |
| CCC(c1ccc(OC)cc1)C(CC)c1ccc(O)c(CN2CCN(C)CC2)c1 (stereo not drawn) | 4.26% (active) |
| COc1ccc(C(=O)N2C=Cc3ccccc3C2C#N)cc1 (stereo not drawn) | 88.8% (inactive) |
| Cc1cc(SC#N)cc(C(C)(C)C)c1O | 86% (inactive) |
| COc1ccc(-c2n[nH]nc2-c2cc(OC)c3c(c2OC)OCO3)cc1 | 10.8% (inactive) |
| CN1C(C(=O)Nc2ccccn2)=C(O)c2sc(Cl)cc2S1(=O)=O | 96.1% (inactive) |
| Clc1ccc2c(c1)C(N1CCNCC1)=Nc1ccccc1O2 | 3.72% (active) |
| CC(C)(C)c1ccc(S(=O)(=O)N[C@H]2CC[C@H]3[C@@H]4CCc5cc(O)c([N+](=O)[O-])cc5[C@H]4CC[C@]23C)cc1 | 63.5% (inactive) |
| COc1cc(-c2csc(NC(=O)Nc3ccc(Cl)c(C(F)(F)F)c3)n2)cc(OC)c1OC | 0.909% (active) |
